High-throughput results as filed in PubChem.
Rows were chosen to be rich in hits. Some 0.97% of all compounds tested hit in one or more screens of this group.
FadD28 binding = inhibitors of FadD28 bisubstrate probe binding, primary screen, biochemical, fluorescence polarization, single point | 360,000 tested, 0.22% active | inhibition, % at 12.5 µM | Mycobacterium tuberculosis FadD28 fatty-acid-AMP ligase; in the data active = inhibition above about 8.5%, passing the limit was not always enough; inconclusive = no clear call, values can overlap the other calls
UGM FP inh = M. tuberculosis UGM enzyme inhibitors, primary screen, biochemical, fluorescence polarization, single point. UDP-galactopyranose mutase (Mycobacterium tuberculosis (strain ATCC 25618 / H37Rv)), …. purified UGM, fluorescence polarization probe displacement. inhibition, % at 10 µM. 320,000 tested, 0.06% active. AID 504406, 2011; in the data active = inhibition above about 10%, passing the limit was not always enough; inconclusive = no clear call, values can overlap the other calls
Rv3671c inh = Rv3671c serine protease inhibitors, primary screen, biochemical, fluorescence polarization, M. tuberculosis H37Rv. P9WHR9. 320,000 tested, 0.048% active. inhibition, % at 5.96 µM; in the data active = inhibition above about 38%;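 note: extracellular domain of Rv3671c used as enzyme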
TcdB inh = TcdB glycohydrolase inhibitors, primary screen, biochemical, single point, plate reader. TcdB glycohydrolase enzymatic assay. inhibition, % at 9.99 µM. 350,000 tested, 0.24% active; in the data active = inhibition above about 10%
RecA intein inh = Mtb RecA intein splicing inhibitors, primary screen, biochemical, fluorescence, HTS | inhibition, % (concentration not given with the values) | cell-free RecA intein splicing | 290,000 tested, 0.75% active | Protein RecA (Mycobacterium tuberculosis (strain ATCC 25618 / H37Rv)), P9WHJ3; in the data active = inhibition above about 30%; inconclusive = no clear call, values can overlap the other calls
Mtb BioA inh = M. tuberculosis BioA enzyme inhibitors, primary screen, biochemical, plate reader, single point, HTS. 7,8-diaminopelargonic acid synthase BioA (Mycobacterium tuberculosis). purified M. tuberculosis BioA enzyme. inhibition, % at 9.99 µM. 360,000 tested, 0.096% active; in the data active = inhibition above about 40%; inconclusive = no clear call, values can overlap the other calls
GFP chromophore = counter-screen: blocks GFP chromophore formation, dose response, counter-screen, biochemical, fluorescence, homogeneous | EC50, µM | 2,100 tested, 83% active | AID 434968, 2010 | shares compounds with RecA intein inh | cell-free GFP chromophore formation; call rule not given here
Numbers stand for hits; i = inactive; ? = inconclusive; nt = no result given.

SMILES	FadD28 binding	UGM FP inh	Rv3671c inh	TcdB inh	RecA intein inh	Mtb BioA inh	GFP chromophore
COc1cccc(C(=O)Nc2ccc3c(c2)C(=O)N(C)[C@H]2CC[C@@H](CC(=O)NCC4CC4)O[C@@H]2CO3)c1	nt	nt	nt	i	nt	i	nt
CC1CCCN(C2=C(Cl)C(=O)N(c3cccc(Cl)c3)C2=O)C1 (stereo unspecified)	i	i	i	i	70.1	i	8.71
FC(F)(F)c1cccc(Oc2nc(-c3ccccc3)nnc2C(F)(F)F)c1	i	i	i	nt	58	nt	1.5
COc1cc(C(c2c(C)[nH][nH]c2=O)c2c(C)[nH][nH]c2=O)ccc1OS(=O)(=O)c1ccc(C)cc1	i	i	i	nt	98	i	0.44
COc1cc(C(c2c(C)[nH][nH]c2=O)c2c(C)[nH][nH]c2=O)ccc1OS(=O)(=O)c1ccccc1	i	i	i	nt	95	i	0.44
COC(=O)[C@@H]1C[C@]2(OC(=O)c3ccccc3)C=CC(=O)C[C@@H]2N1C(=O)OCc1ccccc1	i	i	i	i	56	i	32
Cn1cnc([N+](=O)[O-])c1S(=O)(=O)c1ccc(Cl)cc1	i	nt	nt	i	61	nt	39
CN1c2ccccc2C(C)(C)[C@]12C=Cc1cc(O)ccc1O2	i	i	i	nt	nt	i	nt
CCOc1ccccc1Nc1nnc(C)c(=O)[nH]1	i	i	i	nt	i	nt	nt
FC(F)(F)c1cccc(Sc2nc(-c3ccccc3)nnc2C(F)(F)F)c1	i	i	i	nt	i	i	nt
Oc1c(Cl)cc(Cl)cc1C=Nc1ccccc1N1CCCC1	nt	i	i	nt	i	nt	nt
CCCNC(=O)N1CC2(C1)[C@@H](c1ccccc1)[C@H](CO)N2C(=O)C1CC1	nt	nt	nt	i	nt	nt	nt
COc1ccc(CN(CCC(c2ccccc2)c2ccc(OC(C)C)cc2)C(=O)CCl)cc1OC (stereo unspecified)	i	i	i	nt	83	i	0.4
C[C@H](O)C#Cc1ccc2c(c1)O[C@H](CN(C)CC1CC1)[C@H](C)CN([C@@H](C)CO)S2(=O)=O	nt	nt	nt	nt	nt	i	nt
c1ccc(CSc2nnc(-c3ccco3)n2Cc2ccco2)cc1	i	i	i	nt	i	i	nt
CCCc1[nH]nc2c1C(c1ccoc1)C(C#N)=C(N)O2 (stereo unspecified)	i	i	i	i	61	nt	19
OC(CNCc1ccccc1)c1ccccc1 (stereo unspecified)	i	i	i	i	i	i	nt
O=C(CC1CC1)N1CC[C@H]2[C@H](CO)Nc3ccc(-c4ccccc4)cc3[C@H]21	nt	nt	nt	i	nt	i	nt
O=C(N/C(=C\c1ccc([N+](=O)[O-])cc1)C(=O)N1CCCCC1)c1ccccc1	i	i	i	i	i	nt	nt
CC(CC(=O)c1cccs1)CC(=O)c1cccs1	i	i	i	i	i	i	nt
CCOc1ccc(NC(=O)CSc2nnc(C3CC3)n2C2CC2)cc1	i	i	i	i	nt	i	nt
Cc1[nH]n(-c2ccccc2)c(=O)c1C(C[N+](=O)[O-])c1ccc(Br)cc1 (stereo unspecified)	i	i	i	nt	76.7	nt	17.2
N#CCCn1[nH]c(-c2ccccc2)cc1=O	i	i	i	nt	97.1	i	5.08
CO[C@H]1CN(C)C(=O)c2cc(NC(=O)CC(F)(F)F)ccc2OC[C@H](C)N(C(=O)C2CCOCC2)C[C@@H]1C	nt	nt	nt	i	nt	nt	nt
CN1c2ccc(C#Cc3cccnc3)cc2[C@H]2[C@H](CCN2S(=O)(=O)c2ccc(F)cc2)[C@H]1CO	nt	nt	nt	i	nt	nt	nt
SMILES	FadD28 binding	UGM FP inh	Rv3671c inh	TcdB inh	RecA intein inh	Mtb BioA inh	GFP chromophore
COc1ccccc1NS(=O)(=O)c1cccc(NC(=O)Nc2ccccc2)c1	i	i	i	i	i	i	nt
CCCN(CCC)CCCNC(=O)c1cn(CCOC)c(=O)c2c1c1ccccc1n2C	i	i	i	nt	i	i	nt
COc1cc(C(c2c(C)[nH][nH]c2=O)c2c(C)[nH][nH]c2=O)ccc1OC(=O)c1cccc([N+](=O)[O-])c1	i	i	i	nt	nt	nt	nt
CCCc1[nH][nH]c(=O)c1C(c1ccccc1)C(C#N)C#N (stereo unspecified)	i	i	i	nt	62	i	20
O=C(O)c1cc(Nc2cc(Cl)c3nonc3c2[N+](=O)[O-])ccc1O	i	i	i	i	97	i	1.9
O=C(CN1C(=O)/C(=C2\SC(=S)N(CCS(=O)(=O)O)C2=O)c2ccccc21)Nc1cccc(Br)c1	i	i	i	i	45.8	i	25
Oc1ccccc1N=N/C(=N/Nc1ccccc1O)c1ccccc1	i	i	i	i	i	i	nt
C=CCn1c(-c2cccnc2Cl)nc2ccccc21	i	i	i	i	85	nt	i
N#Cc1c(N2CCCC2)nc(N)c2c(N)nc(N3CCCC3)cc12	i	i	i	nt	58	nt	0.24
COC1=C/C(=C/c2c(N)n3nc(-c4ccc(C)cc4)sc3nc2=O)C=CC1=O	i	nt	nt	i	nt	nt	nt
COc1ccc(NC(=O)N2CC3(C2)CN(C(=O)c2cccnc2)[C@H](CO)c2[nH]c4cc(OC)ccc4c23)cc1	nt	nt	nt	i	nt	nt	nt
FC(F)(F)c1nnc(-c2ccccc2)nc1Sc1ccccc1	i	i	i	nt	63	i	27
CC=Cc1ccc2n(c1=O)C[C@H]1[C@H](CO)[C@@H](C(=O)NC3CCC3)[C@@H]2N1Cc1ccccc1 (mixture of isomers)	nt	nt	nt	i	nt	i	nt
CC(=O)Oc1c(/C=C(\C#N)C(N)=O)[nH]c2ccccc12	i	nt	nt	i	74.4	i	0.0544
Cc1ccc(C2=NN(C(=O)CCC(=O)O)C(c3cccs3)C2)cc1 (stereo unspecified)	i	i	i	i	i	i	nt
O=C(CCl)N1N=C(c2ccco2)CC1c1cccs1 (stereo unspecified)	i	i	i	nt	67	i	25
COc1cccc(C(C[N+](=O)[O-])c2c(C)[nH]n(-c3ccccc3)c2=O)c1 (stereo unspecified)	i	i	i	i	95.6	i	27
O=C(CCl)NN=C(c1ccccc1)c1ccccc1	i	i	i	i	59	i	26
N#CC(C#N)=NNc1ccc(-n2ccc(C(F)(F)F)n2)cc1	i	i	i	i	79	i	6.4
CCCCCCn1c(N2CCC(C(N)=O)CC2)nc2c1c(=O)n(C)c(=O)n2C	i	i	i	nt	47	i	i
N#C/C(=C\C1=C(N2CCOCC2)C(=C\c2ccc(Cl)cc2)/CC1)C(=O)Nc1ccccc1F	i	i	i	i	i	nt	nt
